Assay: inhibitors of Bodipy-GTP binding across eight GTPases, SAR follow-up, selectivity assay for Cdc42 probe extension project, biochemical, round 1 SAR, Mg buffer, multiplex flow cytometry (AID 588477)
Details: GST-GTPase beads, Ras constitutively active; series mostly up to 100 µM; percent response (remaining binding): at the top concentration;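 active means valid curve fit with half-effect dose at most 10 µM and total binding change across doses of 30 points or more; inactive means the rest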

Percent response (remaining binding), inactive:
O=C(C#Cc1ccccc1)c1cccc([N+](=O)[O-])c1 28.2%, COc1ccc(C2CC(c3ccccc3)=NN2c2ccc(S(N)(=O)=O)cc2)cc1 (stereo not drawn) -36.9%, NS(=O)(=O)c1ccc(N2N=C(c3ccccc3)CC2c2ccccc2)cc1 (stereo not drawn) 29.9%

— PubChem BioAssay AID588477 (NMMLSC, 2011)
